Compound activity as filed in PubChem BioAssay.
HCMV antiviral – human cytomegalovirus inhibition; actives 4.5% (n = 410,000); activity change, negative = inhibition, % at 57.5 µM; AID 1259415; HFF cells, HCMV-luciferase reporter, 72 h; stronger effect = lower value; in the data active = activity change below about -60%; inconclusive = no clear call, values can overlap the other calls; inactive = above about -39%
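Two-dose cell screen: HFF monolayers treated with compounds and infected with luciferase-expressing HCMV at 1 PFU/cell, 72 h at 37C, then lysed for luciferase measurement.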
Sm TGR inh – blocks Schistosoma mansoni thioredoxin glutathione reductase | purified TGR, DTNB reduction, TNB absorbance 405 nm | Potency, µM (highest dose often 114 µM), for the others: at the highest dose activity change, negative = inhibition, most hits filed as inhibitors | AID 485364 | Q962Y6 | actives 3% (n = 360,000); also: potency is read from the fitted curve at half-maximal effect; nearly all actives have a fitted effect of over 60% in size
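First, TGR (20 nM dispensed) and NADPH were mixed with compound. Second, a 15 min room-temperature incubation followed. Third, further NADPH and then DTNB were added to start the reaction. Finally, TNB absorbance was monitored kinetically.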
Pf growth 96h – P. falciparum growth inhibition at 96 hours; P. falciparum luciferase reporter growth, 96 h; actives 6.9% (n = 320,000); AID 504834; Potency, µM (highest dose often 28.7 µM), for inactives: top-dose activity change, negative = inhibition, usual class: inhibitors; also: potency is read from the fitted curve at half-maximal effect
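P. falciparum expressing integrated firefly luciferase, in erythrocytes at 2% hematocrit, 0.05% parasitemia, incubated with compounds 96 h at 37 C, 5% CO2. Growth inhibition read as loss of luminescence; two-generation exposure targets delayed-death apicoplast inhibitors.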
Giardia FBPA inh – Giardia lamblia aldolase inhibition. A8B2U2. purified Giardia FBPA. Potency, µM (highest dose often 59.6 µM), without a hit: at the top dose activity, negative = inhibition, actives largely listed as inhibitors. actives 0.71% (n = 290,000). AID 2451; also: potency is read from the fitted curve at half-maximal effect; nearly all actives have a fitted effect of over 55% in size
Target sequence (A8B2U2 whole entry, looked up): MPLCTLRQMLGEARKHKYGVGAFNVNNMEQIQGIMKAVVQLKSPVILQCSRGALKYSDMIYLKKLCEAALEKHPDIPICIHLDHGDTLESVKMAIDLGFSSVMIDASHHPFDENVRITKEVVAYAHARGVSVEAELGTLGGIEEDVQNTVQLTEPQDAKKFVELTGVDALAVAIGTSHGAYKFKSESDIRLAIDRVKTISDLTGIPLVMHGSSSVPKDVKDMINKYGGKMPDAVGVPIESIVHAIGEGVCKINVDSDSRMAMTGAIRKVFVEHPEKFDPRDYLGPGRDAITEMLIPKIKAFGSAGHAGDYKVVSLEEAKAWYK
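40 nM FBPA preincubated 10 min at RT with compound (up to 57.5 uM final), then substrate plus GAPDH/TPI/NAD/arsenate coupling and diaphorase/resazurin added. Fluorescence read after 20 min at RT, 525/598 nm.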
Pf growth 48h – inhibits P. falciparum growth in the first generation, 48 h | P. falciparum luciferase growth in erythrocytes, 48 h | Potency, µM (top dose mostly 28.7 µM), without a hit: at the highest dose activity change, negative = inhibition, usual class: inhibitors | actives 5.9% (n = 310,000); also: potency is read from the fitted curve at half-maximal effect
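A one-generation exposure of luciferase-tagged malaria parasites in RPMI 1640/Albumax erythrocyte culture, 37 C and 5% CO2. Inhibition is inferred from decreased luminescence after adding detection reagent.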
An asterisk follows results filed as active; i = inactive; ? = inconclusive; . = no result given. A selection: hits, their analogues and other compounds. The true share with any hit is near 14%. Unless noted, calls follow the shape of the dose curve; as a rule, active = well fitted curve in the direction sought with a large enough effect; inconclusive = small, poorly fitted or top-dose-only effect, or another doubt; inactive = no such curve, though single readings can be large; an effect the other way counts as inactive or inconclusive. % is scaled to controls: 0 for no effect and ±100 for the full control effect.

SMILES	HCMV antiviral	Sm TGR inh	Pf growth 96h	Giardia FBPA inh	Pf growth 48h
CC(=O)Nc1ccc(SC[C@H](Cc2ccccc2)N2CCN(CCc3ccccc3)CCC2=O)cc1	4.4	-31.8%	2.94µM*	-0.3%	8.28µM*
CC(=O)Nc1ccc(CN2CCc3c([nH]c4ccccc34)C2C(C)(C)C)cc1 (centres undefined)	119.7	50.1µM*	-5.1%	-3.7%	-26.6%
N#CC1c2ccccc2C=CN1C(=O)N(c1ccccc1)c1ccccc1 (centres undefined)	-15.2	.	.	.	.
COc1cc(/C=N/Nc2ncc(C(F)(F)F)cc2Cl)cc(OC)c1O	5.4	-15.3%	57.5%	-9.9%	42.4%
Cc1ccc(S(=O)(=O)Nc2ccc(NC(=O)/C=C/C(=O)O)cc2)cc1	1.2	50.1µM*	0.0%	15.5%	4.7%
COc1ccc(CN2CCN(CC3CC3)CC2CCO)cc1C (centres undefined)	43.4	1.4%	?	4.9%	16.8%
CCSC1=C(C#N)C2(CCCC2)C(C#N)=C(N)N1	-21.9	?	-4.2%	-4.4%	9.28µM*
COc1ccc(C)cc1NC(=O)C1CCN(S(=O)(=O)c2c(C)noc2/C=C/c2ccco2)CC1	6.4	-12.8%	.	.	.
O=C(O)CCCN1C(=O)C(=O)/C(=C(/O)c2ccc(Cl)cc2)C1c1ccccc1 (centres undefined)	?	-2.0%	62.7%	14.9%	44.2%
Cc1ccc(-c2ccc(CCC(=O)O)n2CC(=O)O)cc1	.	17.8µM*	-2.2%	22.8%	-4.6%
O=C(Nc1nnc(C2=COCCO2)o1)c1ccc([N+](=O)[O-])cc1	-97.8*	-3.1%	?	.	?
Cc1ccc(Cl)cc1NC(=S)Nn1cnnc1	19.9	-25.3%	2.62µM*	.	0.4%
O=C(C[n+]1ccc(/C=N/O)cc1)N(Cc1ccccc1)Cc1ccccc1	-68.2*	11.2%	9.2%	5.9%	?
CCc1ccc(NC(=O)NCC2CCN(c3ccc(OC)cc3)C2)cc1 (centres undefined)	1.6	-5.9%	?	-7.0%	?
Nc1ncc(Br)cc1S(=O)(=O)NCCC(=O)N1CCN(c2ccccn2)CC1	-30.0	-3.5%	5.8%	-0.8%	11.7µM*
CCOCCCNC(=O)c1cc2c(s1)-c1ccccc1SC2	30.9	-17.8%	5.22µM*	10.5%	2.62µM*
Cc1ccccc1Nc1nc(Nc2ccccc2C)nc(SC2=NCCS2)n1	?	-1.4%	.	0.9%	10.4µM*
CCOC(=O)N1CCN(S(=O)(=O)N2CCCC(C(=O)NCc3ccccc3OCC)C2)CC1 (centres undefined)	3.8	.	.	.	.
Clc1nc2ccccc2cc1/C=N/Nc1nc2ccccc2[nH]1	160.6	2.2%	?	4.5%	0.522µM*
COc1ccc(CSc2nc(C)[nH]c2[N+](=O)[O-])cc1[N+](=O)[O-]	4.4	-3.2%	2.2%	14.5%	32.4%
CC(C)(C)CC(C)(C)c1ccc(O)c(Cc2ccc(Cl)cc2Cl)c1	-85.9*	.	3.01µM*	-15.7%	1.9µM*
C=CCC1CCCCC1=C(C#N)c1ccccc1 (centres undefined)	-25.0	.	.	.	.
COc1ccc(NC(=O)CCOc2cc(C)ccc2C)cc1S(=O)(=O)N1CCCCC1	-61.9*	.	.	.	.
CCCc1cc2c(n1CCc1ccc(Cl)cc1)C(C)C1CN(C(=O)c3ccccc3)C(C)(C(=O)OC)C21 (centres undefined)	.	.	.	-25.5%	.
O=C(Nc1ccccc1C(=O)O)c1ccc(NC(=O)C2CC2)cc1	0.1	0.0%	?	.	28.9%
SMILES	HCMV antiviral	Sm TGR inh	Pf growth 96h	Giardia FBPA inh	Pf growth 48h
COc1ccc(OC)c(C2Nc3c(Cl)ccc(C(=O)O)c3C3C=CCC32)c1 (centres undefined)	-20.9	1.58µM*	i	?	-23.0%
CCN(CC)CCN1C(=O)c2oc3ccccc3c(=O)c2C1c1ccccc1 (centres undefined)	.	6.4%	?	-6.8%	?
COC(=O)N/N=C/c1cc(C)n(-c2ccccc2)c1C	34.8	-18.3%	-5.1%	-6.5%	14.9%
C=CCNc1cccc2c1S(=O)(=O)N[C@@H](Cc1ccccc1)CO2	-22.2	.	.	.	.
Cc1cccc(COCC(Cc2ccccc2)N2CCN(C(=O)c3cccc(C)c3)CCC2=O)c1 (centres undefined)	26.7	-11.5%	?	-7.5%	13.1µM*
Cc1ccc(NC(=O)CSc2nnc(C3CC3)n2C)cc1S(=O)(=O)N1CCCCC1	-0.7	-2.5%	?	.	13.1µM*
